An excerpt weighted towards active compounds, which were near 19% of everything screened.
TDP1 inh: qHTS Assay for Inhibitors of Tyrosyl-DNA Phosphodiesterase (TDP1). 350,000 tested, 0.28% active. Tyrosyl-DNA phosphodiesterase 1 (Homo sapiens), Q9NUW8. Potency, µM (series often up to 130 µM), actives largely listed as inhibitors. recombinant TDP1, AlphaScreen DNA substrate cleavage. AID 485290, 2010; note: nearly all actives have a fitted effect of over 40% in size
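Here, a 5' biotin and 3' phosphotyrosine-FITC DNA oligonucleotide reports Tdp1 activity: intact substrate bridges AlphaScreen beads, while cleavage leaves a 3' phosphate and drops signal. All incubations at room temperature.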
TDP1 cell noCPT: qHTS for Inhibitors of human tyrosyl-DNA phosphodiesterase 1 (TDP1): qHTS in cells in absence of CPT. DT40 Tdp1-/- hTDP1 cells, no CPT, ATP luminescence, 48 h. Potency, µM (series often up to 46.2 µM), usual class: inhibitors. AID 686978, 2013. 420,000 tested, 15% active; note: nearly all actives have a fitted effect of over 55% in size
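Growth kinetics read by CellTiter-Glo luminescence after ≥48 hr at 37 °C. Cells: DT40 Tdp1-/- stably carrying human TDP1, 400 per well, compound exposure in the absence of CPT (DMSO vehicle).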
Gal4-VP16 FLuc: VP16 counterscreen qHTS for inhibitors of ROR gamma transcriptional activity | 310,000 tested, 3.5% active | Potency, µM (highest dose often 53.6 µM), usual class: inhibitors | Drosophila S2 Gal4-VP16 UAS-luciferase, luminescence, 20 h;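 note: Gal4-VP16 expression switched on by copper sulfate through the metallothionein promoter; nearly all actives have a fitted effect of over 50% in size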
RORg inh: qHTS for inhibitors of ROR gamma transcriptional activity; Nuclear receptor ROR-gamma (Mus musculus), P51450; Drosophila S2 Gal4-RORgamma UAS-luciferase reporter, 20 h; AID 2551, 2010; 310,000 tested, 5.4% active; Potency, µM (top dose mostly 53.6 µM), actives largely listed as inhibitors; note: nearly all actives have a fitted effect of over 60% in size
Target sequence (P51450 whole entry, looked up, the tested form may be a part): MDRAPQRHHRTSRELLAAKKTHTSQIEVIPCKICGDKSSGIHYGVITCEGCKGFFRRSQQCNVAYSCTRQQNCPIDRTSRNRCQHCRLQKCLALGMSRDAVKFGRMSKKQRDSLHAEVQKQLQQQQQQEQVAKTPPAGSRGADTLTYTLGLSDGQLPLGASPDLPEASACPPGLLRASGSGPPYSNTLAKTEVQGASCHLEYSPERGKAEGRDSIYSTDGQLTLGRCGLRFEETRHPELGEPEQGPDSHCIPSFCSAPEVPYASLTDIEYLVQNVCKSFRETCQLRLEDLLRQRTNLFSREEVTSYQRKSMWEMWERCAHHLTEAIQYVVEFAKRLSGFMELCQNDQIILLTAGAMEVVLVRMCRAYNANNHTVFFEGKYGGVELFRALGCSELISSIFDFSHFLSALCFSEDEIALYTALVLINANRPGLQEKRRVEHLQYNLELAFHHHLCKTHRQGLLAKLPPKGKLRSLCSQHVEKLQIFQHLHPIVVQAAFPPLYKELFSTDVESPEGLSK
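Compounds are pin-transferred onto Drosophila Schneider cells expressing a copper-inducible Gal4–ROR gamma transactivation domain fusion. After 1 hr, copper sulfate is added to 700 uM final; luciferase is read 20 hr later.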
DT40 TDP1 CPT: qHTS for Inhibitors of human tyrosyl-DNA phosphodiesterase 1 (TDP1): qHTS in cells in presence of CPT. chicken DT40 Tdp1-/-;hTDP1 cells + 20 nM CPT, ATP luminescence, 48 h. Potency, µM (doses to about 46.2 µM), hits mostly inhibitors. 420,000 tested, 12% active. AID 686979, 2013; note: nearly all actives have a fitted effect of over 55% in size
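Chicken DT40 Tdp1-/- cells complemented with human TDP1, 400 cells/well, exposed to compounds plus 20 nM camptothecin for at least 48 h at 37 C; viability read as ATP content by CellTiter-Glo luminescence.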
Numbers stand for hits; n = inactive; u = inconclusive; x = not tested or not shown; [ ] = dose if it differs, or a comment. Calls come from the whole dose curve; as a rule, active = well fitted curve in the direction sought with a large enough effect; inconclusive = small, poorly fitted or top-dose-only effect, or another doubt; inactive = no such curve, though single readings can be large; an effect the other way counts as inactive or inconclusive.

SMILES	TDP1 inh	TDP1 cell noCPT	Gal4-VP16 FLuc	RORg inh	DT40 TDP1 CPT
CC(C)C(=O)N1CCN(c2nc(-c3ccc(Cl)cc3)cs2)CC1	n	13µM	n	n	23µM
COc1ccc(/C=C/C(=O)c2ccc([N+](=O)[O-])o2)cc1	x	2.6µM	x	x	2.3µM
Cc1cc(NC(=O)COC(=O)c2ccccc2S(=O)(=O)N(C)c2ccccc2)no1	n	u	n	n	n
O=C(Nc1c(C(=O)Nc2cccc(C(F)(F)F)c2)oc2ccccc12)c1cc(=O)c2ccccc2o1	n	u	x	x	4.1µM
CC1(C)C2CCC(C2)C1C/C=N/NC(N)=S (stereo not drawn)	n	u	3.98µM	1.78µM	u
Cc1ccc(S(=O)(=O)C(CNC(=O)C(=O)NCc2ccc(Cl)cc2)c2cccs2)cc1 (stereo not drawn)	n	u	x	x	u
CCC12CN3CC(CC)(CN(C1)C3c1cc(Br)ccc1OC)C2=O (stereo not drawn)	n	u	x	x	u
Fc1ccc(CNC(=S)Nc2ccc(OC(F)F)cc2)cc1	n	u	u	11µM	u
CC(C)CC1NC(=O)N(CC(=O)N2c3ccccc3NC(=O)C2(C)C)C1=O (stereo not drawn)	n	n	n	n	n
Cc1cccc(C(=O)NCC(c2cccs2)S(=O)(=O)c2cccs2)c1 (stereo not drawn)	n	15µM	x	x	u
CCCCc1oc2ccc(NS(C)(=O)=O)cc2c1C(=O)c1ccc(OCCCN(CCCC)CCCC)cc1	x	5.96µM	x	x	4.73µM
C/C(Cn1nc([N+](=O)[O-])cc1C)=N\NC(=O)c1ccc(O)cc1O	n	n	14µM	1.6µM	n
CC(=O)Nc1ccc(NC(=O)CCN2C(=O)c3ccccc3C2=O)cc1	x	n	n	n[1.91 µM]	n
O=C(Nc1nc(-c2cccs2)c(-c2cccs2)s1)C1CCCC1	n	15µM	n	n	16µM
CCOCC(=O)Nc1c(C(=O)Nc2ccc3c(c2)OCCO3)oc2ccccc12	n	8.2µM	n	n	u
O=C(COc1ccc([N+](=O)[O-])cc1Cl)NCCc1ccccc1	n	u	n	u	n
O=C1CCCN1c1ccc(S(=O)(=O)Oc2ccc(Cl)cc2)cc1[N+](=O)[O-]	n	20.6µM	n	n	20.6µM
CCN1CCN(C2CCCCC2NS(=O)(=O)c2ccccc2)CC1 (stereo not drawn)	n	n	n	n	n
O=C(NCc1ccc2c(c1)CCN2C(=O)c1ccc(F)cc1)c1ccco1	n	u	x	x	21µM
COc1ccc2c(c1)C(=O)CC(c1ccccc1F)O2 (stereo not drawn)	n	n	n	n	u
CN(C)c1ccc(/C=C/c2cccc3ccccc23)cc1	x	u	x	x	n
Cc1cc(NC2CCCCC2)nc2ccccc12	n	16µM	n	n	u
CC(=O)c1cc(-c2ccc(F)cc2)n(CCC(=O)Nc2cccnc2)c1C	n	n	n	n	n
CC1C(=O)N(Cc2cn(CCC3OCCO3)nn2)CCS(=O)(=O)N1Cc1ccc(-c2cccc(CO)c2)cc1 (stereo not drawn)	x	n	x	x	n
Nc1cc2c(cc1Cl)-c1ccc([N+](=O)[O-])cc1C2=NO	x	7.31µM	x	x	8.2µM
SMILES	TDP1 inh	TDP1 cell noCPT	Gal4-VP16 FLuc	RORg inh	DT40 TDP1 CPT
O=C(CSCc1cnn(-c2ccccc2)c1-n1cccc1)NCc1ccccc1F	n	u	x	x	u
N=C1/C(=C/c2cccn2Cc2ccc(Cl)cc2)C(=O)N=C2SC=CN12	n	u	5.01µM	3.98µM	n
O=C(CCn1c(=O)c2cccn2c2cccnc21)N1CCN(c2ccc(F)cc2)CC1	n	16µM	x	x	15µM
COc1ccc(CN(Cc2ccccn2)C(=O)CN2C(=O)C(C)Oc3ccccc32)cc1 (stereo not drawn)	n	21µM	n	n	u
COc1ccc(-c2nn(-c3ccccc3)cc2C(=O)N(C)CC(=O)Nc2cccc(F)c2)cc1	n	u	x	x	u
Cc1ccc(CNC(=O)Cc2ccc(Br)cc2)cc1	x	7.3µM	n	n	9.2µM
COc1ccccc1C(=O)N/N=C1/NC(=O)CC(C(=O)Nc2ccccc2)S1 (stereo not drawn)	n	n	n	n	n
CNC(=O)c1[nH]cnc1C(=O)N[C@@H](C)C(=O)OCc1ccccc1	n	n	n	n	u
COc1ccc(N2CC(C(=O)Nc3nc4ccccc4s3)CC2=O)cc1 (stereo not drawn)	x	u	n	n	u
Cc1cccc(C)c1OCC(=O)Nc1nc(-c2ccc(Br)cc2)ns1	n	16µM	x	x	u
COc1ccc(OC)c(NC(=O)Nc2cccc(Cn3cccn3)c2)c1	n	u	n	n	n
COc1ccc(/C=N/NC(=O)c2cc3c(ccc4ccccc43)o2)cc1OC	n	u	n	n	u
COc1ccc(NC(=O)CC2C(=O)N(c3cccc(OC)c3)C(=O)N2Cc2ccc3c(c2)OCO3)cc1 (stereo not drawn)	n	u	x	x	u
Cc1cc(C)c2c(=O)n(CC(=O)NCCCN3CCN(c4ccccc4F)CC3)sc2n1	n	3.26µM	5.01µM	3.55µM	4.61µM
CCOc1ccc(C(=O)Nc2cccc3ncccc23)cc1Cl	x	u	n	n[1.91 µM]	23µM
CC1CCN(C(=S)c2cn(Cc3ccc(F)cc3)c3ccccc23)CC1	n	23µM	11µM	5µM	u
COc1ccc(NC(=O)Cn2c(-c3ccc(F)cc3)cc(C(C)=O)c2C)c(OC)c1	n	n	x	x	n
COC(=O)C(CC(=O)c1ccc(Cl)cc1)c1ccc(C)cc1 (stereo not drawn)	n	n	n	n	n
O=[N+]([O-])c1ccc2c(c1)C=C/C2=C/c1ccccc1	x	17.8µM	x	x	12.6µM
O=C(CCCN1C(=O)c2cccc3cccc(c23)C1=O)N1CCN(c2ccc(F)cc2)CC1	n	16µM	n	n	u
CCCN(C(=O)CSc1nnc(-c2ccc3c(c2)OCO3)o1)C1CCS(=O)(=O)C1 (stereo not drawn)	x	u	x	x	n
O=C(c1cc(-c2ccc(Cl)cc2)on1)N(Cc1cccc(F)c1)Cc1ccco1	n	18.4µM	x	x	u
O=C(COc1ccccc1C(=O)NCC1CCCO1)Nc1ccc(Cl)cc1Cl (stereo not drawn)	n	u	n	n	15µM
CCc1nnc(NC(=O)CSc2nnc(-c3ccc(OC)cc3)n2C)s1	n	n	n	u	n
N#CCCS(=O)(=O)c1nnnn1-c1ccccc1	n	x	4.5µM	2.8µM	x
Cc1cccc(C)c1NC(=O)C(c1ccccc1)N1CCN(C)CC1 (stereo not drawn)	x	n	x	x	n
COc1ccc(CNC(=O)Cn2c(=O)nc(-c3ccccc3)c3cc(Cl)ccc32)cc1OC	n	u	x	x	u
COc1cccc(C(=O)NC2(C(F)(F)F)N=C3SCCN3C2=O)c1 (stereo not drawn)	n	n	n	n	n

Bioassay records from PubChem BioAssay.
